ATXN viability = reduces viability in counter-screen for ATXN expression inhibitors | actives 0.49% (n = 400,000) | Potency, µM (titrated, usually from 56.7 µM), usual class: cytotoxic | S2 cells (HEK-293 line with an ATXN2-luciferase reporter) viability, CellTiter-Fluor protease fluorescence, 24 h; further: nearly all actives have a fitted effect of over 40% in size
HT1080-NT tox = kills 2HG-producing HT-1080-NT fibrosarcoma cells. Potency, µM (titrated, usually from 46.1 µM), most hits filed as cytotoxic. actives 1.6% (n = 360,000). HT-1080-NT fibrosarcoma viability, CellTiter-Glo ATP luminescence, 48 h. AID 686970;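 further: NT is the 2HG producing partner of a matched IDH1 knockdown line; nearly all actives have a fitted effect of over 55% in size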
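750 cells/well, RPMI + 5% FBS; 2 h settle, compound pin-transfer, 48 h at 37 degrees C. CellTiter-Glo 10 min RT, luminescence. Normalized to DMSO and media-only wells.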
TGFb inhibitor = TGF-b pathway inhibition | HepG2 CAGA-GFP TGF-b/SMAD3 reporter, GFP fluorescence, 18 h; TGF-beta stimulated, 500 pg/mL final | actives 1.2% (n = 410,000) | Potency, µM (titrated, usually from 46.1 µM), most hits filed as inhibitors; further: nearly all actives have a fitted effect of over 65% in size
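Per well, imaged GFP fluorescence of HEPG2 CAGA-GFP cells gives the signal; cells get compound, then TGF-beta (500 pg/mL final), 18 h at 37 degrees C; %Activity versus -TGF-beta and +DMSO controls.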
ATXN2 expr inh = inhibitors of ATXN2 expression; HEK-293 ATXN2-luciferase reporter, luminescence, 24 h; Potency, µM (titrated, usually from 57 µM), actives largely listed as inhibitors; AID 1745845; actives 0.72% (n = 360,000); further: nearly all actives have a fitted effect of over 55% in size
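qHTS (up to 57 uM final) was run with 24 h compound exposure of reporter cells at 37 °C. Each well was multiplexed: SteadyGlo luminescence measured ATXN2-luciferase expression after a fluorogenic Gly-Phe-AFC viability readout (25 uM final).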
HT1080 IDH1KD tx = HT-1080 IDH1 knockdown cell toxicity (counter line); HT-1080 IDH1 knockdown viability, ATP luminescence, 48 h; Potency, µM (top dose mostly 46.1 µM), usual class: cytotoxic; actives 2% (n = 360,000); AID 686971
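CellTiter-Glo luminescence after 48 h compound exposure at 37 degrees C of IDH1-knockdown HT-1080 cells in 5% FBS RPMI. %Activity scaled between DMSO wells and cell-free media wells, with curves fitted and assigned curve classes.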
HepG2 viability = counter-screen for TGF-b inhibitors: cytotoxicity in HepG2 cells | HepG2 CAGA-GFP viability, ATP luminescence, 18 h | Potency, µM (series often up to 46.1 µM), usual class: cytotoxic | actives 0.76% (n = 410,000) | AID 588856
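HepG2 CAGA-GFP cells (1000/well, DMEM with 1% FBS) received compound, then TGF-beta at 500 pg/mL final, and were incubated 18 hours at 37 degrees C. Viability was read by CellTiter-Glo luminescence. Media-only wells were set as complete cell-killing and DMSO as no toxicity.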
Hits are given with their value; ! = not active in a repeat. An excerpt weighted towards active compounds, which were near 3.9% of everything screened. The call rests on the fitted dose curve; in most records, active means well fitted curve in the direction sought with a large enough effect; inconclusive means small, poorly fitted or top-dose-only effect, or another doubt; inactive means no such curve, though single readings can be large; an effect the other way counts as inactive or inconclusive.

For C=CC(=O)Nc1cccc(Nc2nc(NC3CCC(N(C)C)CC3)nc3c2ncn3C(C)C)c1 (stereo unspecified) the results were ATXN2 expr inh 0.031µM.
For O=C(CSc1nc(=O)n(Cc2cccnc2)c2c1CCC2)Nc1cccc(Cl)c1 the results were ATXN viability inactive, TGFb inhibitor inactive, ATXN2 expr inh inactive and HepG2 viability inactive.
For Cc1ccc(NC(=O)c2ccc(N(Cc3ccccc3)S(C)(=O)=O)cc2)cc1 the results were ATXN viability inconclusive, TGFb inhibitor inconclusive, ATXN2 expr inh inconclusive and HepG2 viability inactive.
`CC1CCC(NC(=O)c2ccc3c(c2)N(Cc2ccccc2F)C(=O)c2ccccc2S3)CC1` (stereo unspecified) gave ATXN viability inactive, TGFb inhibitor inactive, ATXN2 expr inh inactive and HepG2 viability inactive.
Screening CCOC(=O)Cc1ccc(Nc2nc3cc(-c4sccc4C)sc3c(=O)n2C)cc1 returned ATXN viability inconclusive, HT1080-NT tox 8.2µM, TGFb inhibitor inconclusive, ATXN2 expr inh inactive, HT1080 IDH1KD tx 4.61µM and HepG2 viability inactive.
Screening Cc1cccc(C)c1NC(=O)NCc1ccco1 returned ATXN viability inactive, HT1080-NT tox inactive, TGFb inhibitor inactive, HT1080 IDH1KD tx inactive and HepG2 viability inactive.
O=C(Nc1ccc2nc(-c3cccnc3)[nH]c2c1)C12CC3CC(CC(C3)C1)C2 was read as ATXN viability inconclusive, HT1080-NT tox 13µM, TGFb inhibitor inactive, ATXN2 expr inh inactive, HT1080 IDH1KD tx 18µM and HepG2 viability inactive.
O=c1c2oc3ccccc3c2n(Cc2ccc(Cl)cc2)c(=O)n1Cc1ccccc1 was read as ATXN viability inactive, TGFb inhibitor inactive, ATXN2 expr inh inactive and HepG2 viability inactive.
COc1ccc2oc(-c3ccccc3[N+](=O)[O-])cc(=O)c2c1 was read as ATXN viability inactive, HT1080-NT tox 8.2µM, TGFb inhibitor inactive, ATXN2 expr inh inactive, HT1080 IDH1KD tx 6.5µM and HepG2 viability inactive.
For N=c1sccn1CC(=O)Nc1cccc(Oc2ccccc2)c1 the results were ATXN viability inconclusive, HT1080-NT tox inconclusive, TGFb inhibitor inconclusive, ATXN2 expr inh inactive, HT1080 IDH1KD tx inconclusive and HepG2 viability inactive.
COC(=O)c1cc(Cl)ccc1NCC(N)c1ccccc1 (stereo unspecified) was read as ATXN viability inconclusive, HT1080-NT tox 20.6µM, TGFb inhibitor inconclusive, ATXN2 expr inh inconclusive, HT1080 IDH1KD tx 18.4µM and HepG2 viability inactive.
For Cc1cccc(N(C)C(=O)C(Cc2ccccc2)NS(=O)(=O)c2cccc3nsnc23)c1 (stereo unspecified) the results were ATXN viability inactive, TGFb inhibitor inactive, ATXN2 expr inh inactive and HepG2 viability inactive.
`CC1CCN(S(=O)(=O)c2ccc3c(c2)oc(=O)n3CC(=O)O)CC1` gave TGFb inhibitor inactive and HepG2 viability inactive.
O=C(N/N=C/c1cn(-c2ccccc2)nc1-c1cc2ccccc2o1)c1ccccc1Br was read as ATXN viability inactive, HT1080-NT tox inconclusive, TGFb inhibitor inactive, ATXN2 expr inh inactive, HT1080 IDH1KD tx 12µM and HepG2 viability inactive.
`COc1ccc(CCN(C)C(=O)COc2ccc(C(=O)c3ccccc3)cc2)cc1OC` gave ATXN viability inactive, HT1080-NT tox inactive, TGFb inhibitor inactive, ATXN2 expr inh inactive, HT1080 IDH1KD tx inactive and HepG2 viability inactive.
Screening COc1ccc(/C=C/C(=O)c2c(C)cc(C)[nH]c2=O)c2ccccc12 returned ATXN viability inconclusive, HT1080-NT tox inconclusive, TGFb inhibitor 17.8µM, ATXN2 expr inh inconclusive, HT1080 IDH1KD tx 11.6µM and HepG2 viability 12.6µM.
For O=C(Cc1ccc(Cl)cc1)NN1C(=O)c2ccccc2C1=O the results were ATXN viability inactive, HT1080-NT tox inactive, TGFb inhibitor inactive, ATXN2 expr inh inactive, HT1080 IDH1KD tx inactive and HepG2 viability inactive.
Screening O=C(N/N=C/C=C\c1ccccc1[N+](=O)[O-])c1cc(-c2ccc3ccccc3c2)n[nH]1 returned ATXN viability inconclusive, HT1080-NT tox 13µM, TGFb inhibitor 12.6µM, ATXN2 expr inh inactive, HT1080 IDH1KD tx 14.6µM and HepG2 viability 8.91µM.
Screening COc1ccc(CNC(=O)CN(c2ccc(C)cc2)S(=O)(=O)c2c(C)n[nH]c2C)cc1 returned ATXN viability inactive, TGFb inhibitor inconclusive, ATXN2 expr inh inactive and HepG2 viability inactive.
Screening Cc1cccc(/C=C2\Sc3ccc(C(=O)N4CCCCC4)cc3N(C)C2=O)c1 returned ATXN viability inconclusive, HT1080-NT tox 18µM, TGFb inhibitor inconclusive, HT1080 IDH1KD tx inactive and HepG2 viability inactive.
`O=S(=O)(Nc1cccc2cccnc12)c1cccs1` gave TGFb inhibitor 2.24µM and HepG2 viability inactive.
Screening CCc1ccc(CN(Cc2cn[nH]c2-c2ccc(OC)cc2)C(=O)Nc2cc(Cl)ccc2OC)cc1 returned TGFb inhibitor inconclusive and HepG2 viability inactive.
For CCN(CC)C(=O)c1cc2cc(Br)ccc2oc1=O the results were ATXN viability inconclusive, HT1080-NT tox inactive, TGFb inhibitor inactive, ATXN2 expr inh inactive, HT1080 IDH1KD tx inactive and HepG2 viability 7.1µM.
`CCOC(=O)c1cccc(Nc2nc(-c3cccnc3)nc3ccccc23)c1` gave ATXN viability inconclusive, HT1080-NT tox 20.6µM, TGFb inhibitor inconclusive, ATXN2 expr inh inconclusive, HT1080 IDH1KD tx inconclusive and HepG2 viability inactive.
`CCOc1ccccc1C1CC(=O)Nc2cc3c(cc21)OCO3` (stereo unspecified) gave HT1080-NT tox inactive, TGFb inhibitor inactive, HT1080 IDH1KD tx inactive and HepG2 viability inactive.
Cn1nnnc1Sc1ncnc2scc(-c3ccc(F)cc3)c12 was read as ATXN viability inconclusive, HT1080-NT tox inconclusive, TGFb inhibitor 11µM, ATXN2 expr inh inconclusive, HT1080 IDH1KD tx 21µM and HepG2 viability 10µM!.
`Cc1nc2ccc(CN(C)c3ccc(C(=O)N[C@@H](CCC(=O)O)C(=O)O)s3)cc2c(=O)[nH]1` gave ATXN viability inactive and ATXN2 expr inh 0.1µM.
Screening Cc1cccc(/C(N)=N/OC(=O)c2ccoc2C)c1 returned ATXN viability inactive, HT1080-NT tox inconclusive, TGFb inhibitor inactive, ATXN2 expr inh inactive, HT1080 IDH1KD tx 16µM and HepG2 viability inactive.
